Experimental data from article PMC5540273 (PLoS ONE, 2017).

Assays:
Settings in all cases: concentration: 1 μM,replicates: in singlicate; n = 1
[1] = tested on: MTOR
[2] = tested on: MUSK
[3] = tested on: MYLK2
[4] = tested on: MYLK4
[5] = tested on: MYLK
[6] = tested on: MYO3A
[7] = tested on: MYO3B
[8] = tested on: T1, NDR1
T1 construct: gene STK38

[9] = tested on: NDR2
[10] = tested on: NEK10
[11] = tested on: NEK11
[12] = tested on: NEK1
[13] = tested on: NEK2
[14] = tested on: NEK3
[15] = tested on: NEK4
[16] = tested on: NEK5
[17] = tested on: NEK6
[18] = tested on: NEK7
[19] = tested on: NEK9
[20] = tested on: T2, NIK
T2 construct: gene MAP3K14
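Further: KINOMEscan kinase panel screen.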

SMILES: Cc1n[nH]c2ccc(-c3cc(OC[C@@H](N)Cc4ccccc4)cnc3-c3ccoc3)cc12.O=C(O)C(F)(F)F.O=C(O)C(F)(F)F [GSK507358]
- %Inh [1]: 1%
- %Inh [2]: 6%
- %Inh [3]: 25%
- %Inh [4]: 15%
- %Inh [5]: 14%
- %Inh [6]: 80%
- %Inh [7]: 28%
- %Inh [8]: 14%
- %Inh [9]: 16%
- %Inh [10]: 5%
- %Inh [11]: 0%
- %Inh [12]: 1%
- %Inh [13]: 0%
- %Inh [14]: 0%
- %Inh [15]: 0%
- %Inh [16]: 0%
- %Inh [17]: 0%
- %Inh [18]: 11%
- %Inh [19]: 30%
- %Inh [20]: 87%

SMILES: Cl.Cl.Nc1nc(-c2ccc3c(N)n[nH]c3c2)cc(N2CCCC(NC(=O)c3ccccc3)C2)n1 (stereo not drawn) [GSK2286775]
- %Inh [1]: 39%
- %Inh [2]: 0%
- %Inh [3]: 0%
- %Inh [4]: 27%
- %Inh [5]: 11%
- %Inh [6]: 22%
- %Inh [7]: 0%
- %Inh [8]: 20%
- %Inh [9]: 0%
- %Inh [10]: 16%
- %Inh [11]: 0%
- %Inh [12]: 7%
- %Inh [13]: 0%
- %Inh [14]: 23%
- %Inh [15]: 7%
- %Inh [16]: 11%
- %Inh [17]: 0%
- %Inh [18]: 0%
- %Inh [19]: 6%
- %Inh [20]: 0%

SMILES: C=CC(=O)Nc1cc2c(Nc3ccc(F)c(Cl)c3)ncnc2cc1OCCCN1CCOCC1 [GW781483]
- %Inh [1]: 15%
- %Inh [2]: 0%
- %Inh [3]: 0%
- %Inh [4]: 18%
- %Inh [5]: 0%
- %Inh [6]: 0%
- %Inh [7]: 3%
- %Inh [8]: 4%
- %Inh [9]: 1%
- %Inh [10]: 17%
- %Inh [11]: 0%
- %Inh [12]: 0%
- %Inh [13]: 0%
- %Inh [14]: 18%
- %Inh [15]: 0%
- %Inh [16]: 3%
- %Inh [17]: 0%
- %Inh [18]: 11%
- %Inh [19]: 22%
- %Inh [20]: 6%

SMILES: CC(C)N1C(=O)Cc2cc(Nc3ncc(C(F)(F)F)c(NCc4cccc(S(C)(=O)=O)c4)n3)ccc21
- %Inh [1]: 0%
- %Inh [2]: 15%
- %Inh [3]: 0%
- %Inh [4]: 0%
- %Inh [5]: 10%
- %Inh [6]: 0%
- %Inh [7]: 3%
- %Inh [8]: 35%
- %Inh [9]: 0%
- %Inh [10]: 0%
- %Inh [11]: 0%
- %Inh [12]: 0%
- %Inh [13]: 0%
- %Inh [14]: 37%
- %Inh [15]: 0%
- %Inh [16]: 1%
- %Inh [17]: 0%
- %Inh [18]: 12%
- %Inh [19]: 2%
- %Inh [20]: 0%

SMILES: Cc1occc1-c1nc(N)c(OC[C@@H](N)Cc2c[nH]c3ccccc23)cc1-c1cc2c(C)n[nH]c2cn1 [GSK1660450]
- %Inh [1]: 15%
- %Inh [2]: 9%
- %Inh [3]: 29%
- %Inh [4]: 9%
- %Inh [5]: 37%
- %Inh [6]: 69%
- %Inh [7]: 28%
- %Inh [8]: 11%
- %Inh [9]: 0%
- %Inh [10]: 6%
- %Inh [11]: 0%
- %Inh [12]: 46%
- %Inh [13]: 6%
- %Inh [14]: 0%
- %Inh [15]: 0%
- %Inh [16]: 29%
- %Inh [17]: 0%
- %Inh [18]: 100%
- %Inh [19]: 67%
- %Inh [20]: 78%

SMILES: CNC(=O)c1ccccc1Sc1ccc2c(/C=C/c3ccccn3)n[nH]c2c1
- %Inh [1]: 52%
- %Inh [2]: 51%
- %Inh [3]: 9%
- %Inh [4]: 6%
- %Inh [5]: 14%
- %Inh [6]: 0%
- %Inh [7]: 0%
- %Inh [8]: 9%
- %Inh [9]: 0%
- %Inh [10]: 18%
- %Inh [11]: 0%
- %Inh [12]: 0%
- %Inh [13]: 5%
- %Inh [14]: 32%
- %Inh [15]: 0%
- %Inh [16]: 11%
- %Inh [17]: 0%
- %Inh [18]: 26%
- %Inh [19]: 1%
- %Inh [20]: 0%

SMILES: COc1ccc(C[C@@H](CN)NC(=O)c2cc(Br)c(-c3ccnc4[nH]ccc34)s2)cc1.Cl.Cl [GSK1389063]
- %Inh [1]: 17%
- %Inh [2]: 20%
- %Inh [3]: 52%
- %Inh [4]: 98.5%
- %Inh [5]: 99.6%
- %Inh [6]: 10%
- %Inh [7]: 0%
- %Inh [8]: 96.8%
- %Inh [9]: 78%
- %Inh [10]: 23%
- %Inh [11]: 14%
- %Inh [12]: 0%
- %Inh [13]: 29%
- %Inh [14]: 22%
- %Inh [15]: 1%
- %Inh [16]: 19%
- %Inh [17]: 0%
- %Inh [18]: 0%
- %Inh [19]: 0%
- %Inh [20]: 37%

SMILES: CCN(CC)CCOc1ccc(Nc2ncc3cc(-c4c(Cl)cccc4Cl)c(=O)n(C)c3n2)cc1 [SB-601273]
- %Inh [1]: 43%
- %Inh [2]: 51%
- %Inh [3]: 98.4%
- %Inh [4]: 26%
- %Inh [5]: 29%
- %Inh [6]: 61%
- %Inh [7]: 38%
- %Inh [8]: 32%
- %Inh [9]: 71%
- %Inh [10]: 12%
- %Inh [11]: 98.5%
- %Inh [12]: 34%
- %Inh [13]: 99.5%
- %Inh [14]: 26%
- %Inh [15]: 0%
- %Inh [16]: 35%
- %Inh [17]: 44%
- %Inh [18]: 0%
- %Inh [19]: 20%
- %Inh [20]: 31%

SMILES: C[C@H]1Oc2cc(cnc2N)-c2c(nn(C)c2C#N)CN(C)C(=O)c2ccc(F)cc21
- %Inh [1]: 0%
- %Inh [2]: 11%
- %Inh [3]: 18%
- %Inh [4]: 10%
- %Inh [5]: 10%
- %Inh [6]: 10%
- %Inh [7]: 17%
- %Inh [8]: 31%
- %Inh [9]: 25%
- %Inh [10]: 19%
- %Inh [11]: 0%
- %Inh [12]: 0%
- %Inh [13]: 22%
- %Inh [14]: 29%
- %Inh [15]: 0%
- %Inh [16]: 0%
- %Inh [17]: 0%
- %Inh [18]: 28%
- %Inh [19]: 3%
- %Inh [20]: 3%
